Bioassay records (PubChem)
Shiga toxin inh = blocks Shiga toxin action in Vero cells. Vero cells, Shiga toxin protein synthesis inhibition reporter. inhibition, % at 38.7 µM. hit rate 9.2% among 290,000. AID 2315; in the data active = inhibition mostly above about 28%, no sharp cut-off; inactive = mostly below about 43%; also: 0% is about no effect
Marburg entry inh = inhibitors of Marburg virus binding or cell entry; Marburg virus pseudotyped entry inhibition, cell reporter; Potency, µM (titrated, usually from 37.8 µM), inactives show at the top dose activity change, negative = inhibition, usual class: inhibitors; hit rate 1.8% among 300,000; AID 540276; calls by dose curve; tested in HEK293 cells; also: potency is read from the fitted curve at half-maximal effect; % is scaled to controls: 0 for no effect and ±100 for the full control effect
LASV entry inh = inhibitors of Lassa virus binding or cell entry. Lassa virus pseudotype entry inhibition, cell reporter. Potency, µM (series often up to 37.9 µM), without a hit: top-dose activity change, negative = inhibition, usual class: inhibitors. hit rate 1.2% among 300,000. AID 540256; calls by dose curve; tested in HEK293 cells; also: potency is read from the fitted curve at half-maximal effect; % is scaled to controls: 0 for no effect and ±100 for the full control effect; nearly all actives have a fitted effect of over 50% in size
Cycloheximide cs = counter-screen for Shiga toxin inhibitors: cycloheximide protein synthesis inhibition; hit rate 12% among 300,000; cell reporter, cycloheximide protein synthesis inhibition counterscreen; max response, %; AID 2314; in the data active = max response mostly above about 13%, no sharp cut-off; inactive = mostly below about 14%; also: read at 38.3 µM for the half of the compounds with a filed dose; 0% is about no effect
Vaccinia Venus = vaccinia inhibition (Venus reporter); Potency, µM (titrated, usually from 36.5 µM), inactives show at the top dose activity change, negative = inhibition, hits mostly inhibitors; hit rate 0.46% among 330,000; Vaccinia virus Venus reporter expression, fluorescence; calls by dose curve; tested in A549 cells; also: potency is read from the fitted curve at half-maximal effect; % is scaled to controls: 0 for no effect and ±100 for the full control effect; nearly all actives have a fitted effect of over 30% in size
VACV mCherry inh = inhibitors of vaccinia virus infection (mCherry reporter signal); AID 720579; hit rate 0.63% among 310,000; Vaccinia virus mCherry reporter infection, fluorescence; Potency, µM (series often up to 36.5 µM), without a hit: at the top dose activity change, negative = inhibition, usual class: inhibitors; calls by dose curve; tested in A549 cells; also: potency is read from the fitted curve at half-maximal effect; % is scaled to controls: 0 for no effect and ±100 for the full control effect; nearly all actives have a fitted effect of over 35% in size
* marks the source's active call; other numbers are inactive results; [ ] = dose if it differs, or a comment. Shown is part of a subset that was picked to be rich in hits.

Results for COc1ccc(NC(=O)C2=C(C)Nc3nc(SCc4ccccc4C)nn3C2c2cc(OC)c(O)c(OC)c2)cc1 (stereo not drawn) ?
Marburg entry inh: 13.6%[46.1 µM]; LASV entry inh: -12.0%[46.1 µM]; Vaccinia Venus: -2.0%; VACV mCherry inh: -2.9%

How did C=CCN(C(=O)c1oc2c(Cl)cc(C)cc2c1C)C1CCS(=O)(=O)C1 (stereo not drawn) do in these assays?
Shiga toxin inh: 60.0*; Cycloheximide cs: 59.7*

Results for COc1ccc2ccc(C(C)(C(C)=O)C(=O)OC(C)C)cc2c1 (stereo not drawn) ?
Vaccinia Venus: -18.6%; VACV mCherry inh: -7.3%

How did Cc1cc(NC(=O)CSc2ccc(-c3ccc4c(c3)OCO4)nn2)no1 do in these assays?
Shiga toxin inh: -4.6; Cycloheximide cs: 11.4

Results for CCOC(=O)c1c(C)[nH]c(C)c1S(=O)(=O)NCCc1cccs1 ?
Shiga toxin inh: -3.5; Cycloheximide cs: -4.5

What do the screens show for `COC(=O)c1ccc(C(=O)OC)c(NC(=O)c2cnn3c(C(F)F)cc(-c4ccccc4)nc23)c1`?
LASV entry inh: 12.0%[46.1 µM]; Vaccinia Venus: -6.7%; VACV mCherry inh: 0.3%

What do the screens show for `CC(C)c1ccc(NC(=O)C(c2ccccc2)N(Cc2ccco2)C(=O)CC2NC(=O)NC2=O)cc1` (stereo not drawn)?
Shiga toxin inh: -8.8; Marburg entry inh: -21.8%[46.1 µM]; LASV entry inh: inconclusive; Cycloheximide cs: -3.9; Vaccinia Venus: -17.1%; VACV mCherry inh: inactive

How did CCN1CCN(Cc2ccccc2NC(=O)Nc2ccc(C)cc2)CC1 do in these assays?
Shiga toxin inh: 36.1*; Marburg entry inh: inconclusive; LASV entry inh: inconclusive; Cycloheximide cs: 23.9*; Vaccinia Venus: -8.0%

Results for O=C1C=CC(=O)C(CNc2ccc(C(=O)OCc3ccccc3)cc2)=C1 ?
Marburg entry inh: inconclusive; LASV entry inh: 11.2µM*; Vaccinia Venus: inconclusive; VACV mCherry inh: inconclusive

What do the screens show for `NC(=S)N=Nc1c(O)[nH]c2cc(F)c(F)cc12`?
Shiga toxin inh: -2.5; Marburg entry inh: 4.3%; LASV entry inh: -12.7%; Cycloheximide cs: -2.6; Vaccinia Venus: 2.24µM*; VACV mCherry inh: 3.16µM*

What do the screens show for `COc1ccc(-c2nc(-c3ccccc3OC)no2)cc1OC`?
Shiga toxin inh: 161.8*; Marburg entry inh: 28.2%; LASV entry inh: 20.2%; Cycloheximide cs: 65.7*

What do the screens show for `O=C(NC1CC1)C1=C[C@@H](C2CC2)C[C@@H](OCc2ccc(CO)cc2)O1`?
Shiga toxin inh: 19.1; Cycloheximide cs: -1.3; Vaccinia Venus: -13.0%; VACV mCherry inh: inactive

Results for O=C(N/N=C\c1ccc(Cl)cc1Cl)c1sccc1-n1cccc1 ?
Shiga toxin inh: 17.8; Marburg entry inh: -11.3%; LASV entry inh: 5.7%; Cycloheximide cs: 0.8; Vaccinia Venus: inconclusive

What do the screens show for `Cc1ccc2c(c1)C(c1ccncc1)=NNC(c1ccc(F)cc1)=N2`?
Shiga toxin inh: 16.2; Marburg entry inh: -7.9%[46.1 µM]; LASV entry inh: 18.4%; Cycloheximide cs: 15.6; Vaccinia Venus: -6.3%; VACV mCherry inh: 3.0%

What do the screens show for `O=C(NC1CCCCCC1)C1CCN(C(=O)c2ccc(Br)cc2)CC1`?
Shiga toxin inh: -7.0; Cycloheximide cs: -2.2

How did O=C(CSc1ncccn1)NC1CCCc2ccccc21 (stereo not drawn) do in these assays?
Shiga toxin inh: 2.3; Marburg entry inh: -3.0%[46.1 µM]; LASV entry inh: -15.3%; Cycloheximide cs: 7.3; Vaccinia Venus: -5.9%; VACV mCherry inh: -8.3%

What do the screens show for `Cc1cc(C)c(C2=CC(=O)C[C@H](c3ccc4c(c3)OCO4)C2)c(C)c1`?
Marburg entry inh: 0.8%; Vaccinia Venus: -13.4%; VACV mCherry inh: inconclusive

How did Cc1[nH]c2ccccc2c1/C=N\NC(=O)c1ccco1 do in these assays?
Shiga toxin inh: 57.2*; Cycloheximide cs: 30.4*

Results for Cc1cccc(NC(=S)N(Cc2cccs2)Cc2cc3cc(C)ccc3[nH]c2=O)c1 ?
Shiga toxin inh: -7.4; Marburg entry inh: inconclusive; LASV entry inh: -12.5%; Cycloheximide cs: -1.6; Vaccinia Venus: -12.1%; VACV mCherry inh: inactive

How did CC(C)(C)c1ccc(C(=O)c2c[nH]c(C(=O)O)c2)cc1 do in these assays?
Shiga toxin inh: 36.1; Marburg entry inh: -0.4%[46.1 µM]; LASV entry inh: inconclusive; Cycloheximide cs: 29.3*; Vaccinia Venus: -11.7%; VACV mCherry inh: inactive

Results for C[C@@H](C(=O)Nc1ccc2c(c1)OCCO2)n1c(=O)[nH]c2ccccc2c1=O ?
Shiga toxin inh: 147.4*; Cycloheximide cs: 48.8*
